ALOX12 inh: blocks human arachidonate 12S-lipoxygenase; P18054; purified 12hLO, xylenol orange hydroperoxide absorbance; Potency, µM (highest dose often 108 µM), for inactives: at the highest dose activity change, negative = inhibition, most hits filed as inhibitors; 580,000 tested, 1.1% active; further: potency means the concentration at half of the fitted maximal effect
Target sequence (P18054 whole entry, looked up): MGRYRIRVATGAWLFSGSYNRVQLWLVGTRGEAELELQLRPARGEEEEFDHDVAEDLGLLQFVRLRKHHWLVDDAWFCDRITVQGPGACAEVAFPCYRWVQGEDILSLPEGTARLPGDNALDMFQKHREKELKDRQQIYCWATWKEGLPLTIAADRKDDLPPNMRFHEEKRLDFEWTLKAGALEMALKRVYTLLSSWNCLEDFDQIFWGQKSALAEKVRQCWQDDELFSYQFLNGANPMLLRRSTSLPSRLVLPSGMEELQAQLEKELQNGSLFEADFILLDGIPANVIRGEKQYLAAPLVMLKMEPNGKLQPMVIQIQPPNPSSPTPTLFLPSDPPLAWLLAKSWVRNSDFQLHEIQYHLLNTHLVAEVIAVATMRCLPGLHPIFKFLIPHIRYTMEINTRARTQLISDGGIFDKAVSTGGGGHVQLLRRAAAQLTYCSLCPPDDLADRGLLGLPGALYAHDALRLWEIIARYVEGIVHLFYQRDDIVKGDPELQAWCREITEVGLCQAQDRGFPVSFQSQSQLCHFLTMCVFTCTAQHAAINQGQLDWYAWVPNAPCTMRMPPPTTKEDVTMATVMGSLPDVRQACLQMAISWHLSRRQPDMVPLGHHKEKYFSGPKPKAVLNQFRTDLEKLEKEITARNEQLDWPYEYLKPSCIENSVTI
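Purified human 12hLO at 150 nM in 25 mM Hepes, 0.01% Triton X-100, pH 7.0, preincubated 15 min at room temperature with compound. Reaction started with 40 uM arachidonic acid, 30 min at room temperature. Hydroperoxide measured by Fe-xylenol orange, 573/405 nm absorbance ratio.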
TDP1 cell CPT: DT40-hTDP1 cell growth loss with CPT | chicken DT40 Tdp1-/-;hTDP1 cells + 20 nM CPT, ATP luminescence, 48 h | Potency, µM (titrated, usually from 46.2 µM), for the others: at the top dose activity change, negative = growth inhibition, most hits filed as inhibitors | 420,000 tested, 12% active | AID 686979; further: potency means the concentration at half of the fitted maximal effect; nearly all actives have a fitted effect of over 55% in size
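Cell growth measured by CellTiter-Glo luminescence after a minimum 48 h, 37 C compound exposure with 20 nM CPT in Tdp1-knockout DT40 cells stably expressing hTDP1, seeded 400/well; qHTS titration format.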
DT40 TDP1 no CPT: qHTS for Inhibitors of human tyrosyl-DNA phosphodiesterase 1 (TDP1): qHTS in cells in absence of CPT | DT40 Tdp1-/- hTDP1 cells, no CPT, ATP luminescence, 48 h | Potency, µM (top dose mostly 46.2 µM), without a hit: at the highest dose activity change, negative = growth inhibition, most hits filed as inhibitors | AID 686978, 2013 | 420,000 tested, 15% active; further: potency means the concentration at half of the fitted maximal effect; nearly all actives have a fitted effect of over 55% in size
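Seeded 400 DT40-hTDP1 cells/well (vehicle DMSO, no 20 nM CPT); pinned compounds; ≥48 hr at 37 °C; CellTiter-Glo luminescence as viability measure.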
HT1080 IDH1KD tx: kills HT-1080 cells with IDH1 knockdown; Potency, µM (highest dose often 46.1 µM), inactives show top-dose activity, negative = toxicity, usual class: cytotoxic; 360,000 tested, 2% active; HT-1080 IDH1 knockdown viability, ATP luminescence, 48 h; AID 686971;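 further: potency means the concentration at half of the fitted maximal effect; 0% = DMSO wells and -100% = cell-free medium wells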
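% activity derives from luminescence (CellTiter-Glo), normalised to DMSO and no-cell wells. HT-1080-IDH1KD cells, 750/well, had 48 h compound exposure at 37 °C.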
HT1080-NT tox: kills 2HG-producing HT-1080-NT fibrosarcoma cells; AID 686970; Potency, µM (highest dose often 46.1 µM), for the others: at the top dose activity, negative = less viability, most hits filed as cytotoxic; HT-1080-NT fibrosarcoma viability, CellTiter-Glo ATP luminescence, 48 h; 360,000 tested, 1.6% active;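 further: NT is the 2HG producing partner of a matched IDH1 knockdown line; potency means the concentration at half of the fitted maximal effect; 0% = DMSO-treated cells and -100% = media-only wells without cells; nearly all actives have a fitted effect of over 55% in size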
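HT-1080-NT fibrosarcoma cells (2HG-overproducing), 750 cells/well in RPMI with 5% FBS, dosed after 2 h and incubated 48 h at 37C. CellTiter-Glo luminescence normalized to DMSO and no-cell wells; concentration-response curves fitted and classed.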
IL-1B inflam inh: inhibitors of inflammasome signaling (IL-1 beta secretion) | THP-1 LPS/ATP IL-1B secretion, AlphaLISA, 16 h; stronger effect = lower value | activity change, % at 57.5 µM | 360,000 tested, 4.7% active | AID 743279; in the data active means activity change below about -50%; inconclusive means mostly about -30% to -49%
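THP-1 cells pretreated 1 hr with compounds (up to 57.5 uM final), then stimulated with LPS (250 ng/mL final) plus ATP (1.25 mM final); secreted IL-1B measured by AlphaLISA after 16 hr, decreased signal indicating inhibition.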
* = called active by the depositor. This is one part of a sample in which hits are shown more often than they occur. Unless noted, the call rests on the fitted dose curve; in most records, active means well fitted curve in the direction sought with a large enough effect; inconclusive means small, poorly fitted or top-dose-only effect, or another doubt; inactive means no such curve, though single readings can be large; an effect the other way counts as inactive or inconclusive. Unless noted, on the % scale 0 is the no-effect control and ±100 the full control effect.

For CNc1nc(N)c([N+](=O)[O-])c(Nc2ccccc2OC)n1 the results were ALOX12 inh 96%, TDP1 cell CPT inconclusive, DT40 TDP1 no CPT 21µM*, HT1080 IDH1KD tx -23%, HT1080-NT tox -12% and IL-1B inflam inh -4.
CCCCCn1c(CN2CCN(c3cc(Cl)ccc3C)CC2)nc2c1c(=O)[nH]c(=O)n2C was read as ALOX12 inh -16%, TDP1 cell CPT 14µM*, DT40 TDP1 no CPT 13µM*, HT1080 IDH1KD tx 0%, HT1080-NT tox 13% and IL-1B inflam inh inconclusive.
`COC(=O)c1c(NC(=O)C2CCCCC2)sc(C(=O)N2CCOCC2)c1C` gave ALOX12 inh -28%.
COC(=O)[C@@]12C[C@@H](CC(=O)N3CCN(C(=O)C4CC4)CC3)C(=O)N(Cc3cccc4ccccc34)C1=CCC(C)(C)C2 was read as ALOX12 inh inconclusive, TDP1 cell CPT inconclusive, DT40 TDP1 no CPT 21µM*, HT1080 IDH1KD tx inconclusive, HT1080-NT tox inconclusive and IL-1B inflam inh -12.
Screening O=S(=O)(Nc1cc(Cl)ccc1N1CCCCC1)c1cccs1 returned ALOX12 inh 0%, TDP1 cell CPT -23%, DT40 TDP1 no CPT -30%, HT1080 IDH1KD tx -9%, HT1080-NT tox 0% and IL-1B inflam inh -11.
Screening CCOc1ccc2ccccc2c1/C=N/NC(=O)c1ccc(C)nc1 returned ALOX12 inh 0%, TDP1 cell CPT 4%, DT40 TDP1 no CPT inconclusive, HT1080 IDH1KD tx 3%, HT1080-NT tox 3% and IL-1B inflam inh -2.
COc1ccc(/C=N/NC(=O)c2ccccc2OC)cc1COc1ccccc1[N+](=O)[O-] was read as ALOX12 inh -26%, TDP1 cell CPT 18µM*, DT40 TDP1 no CPT 29µM*, HT1080 IDH1KD tx inconclusive, HT1080-NT tox inconclusive and IL-1B inflam inh -11.
For Cc1nnc(SCC(=O)NCCc2ccco2)c2nn(-c3ccccc3)c(C)c12 the results were ALOX12 inh -56%.
`O=C(CSc1nnnn1-c1ccc2c(c1)OCO2)NCc1cccs1` gave ALOX12 inh 0%, TDP1 cell CPT -20%, DT40 TDP1 no CPT -24%, HT1080 IDH1KD tx -2%, HT1080-NT tox -8% and IL-1B inflam inh -14.
CCCCn1cnc2c(c(-c3ccccc3)c(-c3ccccc3)n2Cc2ccco2)c1=N was read as ALOX12 inh inconclusive, TDP1 cell CPT -3%, DT40 TDP1 no CPT -16%, HT1080 IDH1KD tx -16%, HT1080-NT tox -20% and IL-1B inflam inh -73*.
`O=S1(=O)CCC(S(=O)(=O)Nc2ccccc2)C1` (stereo not drawn) gave ALOX12 inh 2%.
`COc1ccc(CCNC(=O)C(=O)NCC2CCCN2S(=O)(=O)c2cccs2)cc1` (stereo not drawn) gave ALOX12 inh 1%, TDP1 cell CPT inconclusive, DT40 TDP1 no CPT inconclusive, HT1080 IDH1KD tx -3%, HT1080-NT tox 2% and IL-1B inflam inh -11.
Screening CNc1c(NC(=O)NCCCOC)c(=O)oc2ccccc12 returned ALOX12 inh -42%.
`CC(C)(C)c1ccc(S(=O)(=O)N(CCCN2CCOCC2)Cc2cccs2)cc1` gave ALOX12 inh inconclusive, TDP1 cell CPT inconclusive, DT40 TDP1 no CPT 16µM*, HT1080 IDH1KD tx inconclusive, HT1080-NT tox inconclusive and IL-1B inflam inh inconclusive.
For COc1cc(C(=O)Oc2ccc3ccc(O)cc3c2)cc(OC)c1OC the results were ALOX12 inh inconclusive, TDP1 cell CPT -13%, DT40 TDP1 no CPT inconclusive, HT1080 IDH1KD tx 1%, HT1080-NT tox -11% and IL-1B inflam inh 34.
Screening Cc1cccnc1CNC(=O)C1(C)CCCN1CC(C)C (stereo not drawn) returned ALOX12 inh 5%, TDP1 cell CPT 15µM*, DT40 TDP1 no CPT 15µM*, HT1080 IDH1KD tx 26%, HT1080-NT tox 24% and IL-1B inflam inh 53.
For CCOC(=O)c1sc(=S)n(-c2ccccc2Cl)c1SC the results were ALOX12 inh -26%, TDP1 cell CPT inconclusive, DT40 TDP1 no CPT inconclusive, HT1080 IDH1KD tx -9%, HT1080-NT tox -18% and IL-1B inflam inh -67*.
`CC(NCc1ccc2c(c1)OCO2)c1ccccc1` (stereo not drawn) gave ALOX12 inh 12%, TDP1 cell CPT -16%, DT40 TDP1 no CPT -25%, HT1080 IDH1KD tx -3%, HT1080-NT tox -2% and IL-1B inflam inh -8.
